Source: PubChem (National Center for Advancing Translational Sciences (NCATS))
VDR inh = blocks the human vitamin D receptor | P11473 | Potency, µM, for inactives: max response, negative = inhibition, actives largely listed as inhibitors | 400,000 compounds, 0.93% hits | VDR-SRC2-3 peptide fluorescence polarization, 2 h | AID 504847
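Two reagent solutions held at 4 deg C in the dark were dispensed, compounds pinned at 23 nl, and the mixture incubated 2 h at room temperature. Read-out: fluorescence polarization of VDR–SRC2-3 peptide binding.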
PLK1 PBD inh = blocks phosphopeptide binding to human PLK1 polo-box domain. Plk1 PBD binding of FITC phosphopeptide, fluorescence polarization. AID 720504. 360,000 compounds, 2.8% hits. P53350. Potency, µM, without a hit: max response, negative = inhibition, actives largely listed as inhibitors; also: series mostly up to about 57 µM; nearly all actives have a fitted effect of over 65% in size
GCN5L2 inh = inhibitors of human GCN5L2 histone acetyltransferase. Q92830. GCN5L2 HAT assay, ThioGlo1 CoA-SH fluorescence. Potency, µM (doses to about 58.9 µM), inactives show at the highest dose activity change, negative = inhibition, actives largely listed as inhibitors. 390,000 compounds, 0.21% hits. AID 504327
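GCN5L2 (20 nM) in 50mM HEPES pH 7.5, 0.1mM EDTA, 0.01% Tween-20 preincubated 15 min with compounds at room temperature. Reaction started with H3(1-25) 75uM, acetyl-CoA 70uM, ThioGlo1 50uM; CoA-thiol fluorescence (Ex340/Em540) read at 0 and 20 min.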
ALOX12 inh = inhibitors of human 12S-lipoxygenase ALOX12. Potency, µM (titrated, usually from 108 µM), for inactives: top-dose activity change, negative = inhibition, hits mostly inhibitors. P18054. purified 12hLO, xylenol orange hydroperoxide absorbance. 580,000 compounds, 1.1% hits. AID 1671190
Target sequence (P18054 whole entry, looked up): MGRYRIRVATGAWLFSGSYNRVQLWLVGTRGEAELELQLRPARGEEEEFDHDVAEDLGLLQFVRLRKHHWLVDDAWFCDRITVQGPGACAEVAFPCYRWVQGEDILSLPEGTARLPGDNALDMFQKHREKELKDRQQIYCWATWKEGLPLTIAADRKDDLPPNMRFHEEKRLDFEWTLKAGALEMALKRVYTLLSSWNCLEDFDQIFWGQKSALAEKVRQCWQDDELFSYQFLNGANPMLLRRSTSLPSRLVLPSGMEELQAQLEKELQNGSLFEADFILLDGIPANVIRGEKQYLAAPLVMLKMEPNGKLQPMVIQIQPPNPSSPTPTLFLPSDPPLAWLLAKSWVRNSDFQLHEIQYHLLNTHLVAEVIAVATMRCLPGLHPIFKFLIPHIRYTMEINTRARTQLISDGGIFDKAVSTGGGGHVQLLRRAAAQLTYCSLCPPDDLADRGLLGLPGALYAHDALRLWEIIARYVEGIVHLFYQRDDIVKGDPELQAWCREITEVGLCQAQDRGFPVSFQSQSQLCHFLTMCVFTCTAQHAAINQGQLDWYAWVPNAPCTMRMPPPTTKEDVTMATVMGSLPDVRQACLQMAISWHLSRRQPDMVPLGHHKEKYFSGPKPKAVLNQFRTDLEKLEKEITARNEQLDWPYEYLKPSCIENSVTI
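Purified human 12hLO at 150 nM in 25 mM Hepes, 0.01% Triton X-100, pH 7.0, preincubated 15 min at room temperature with compound. Reaction started with 40 uM arachidonic acid, 30 min at room temperature. Hydroperoxide measured by Fe-xylenol orange, 573/405 nm absorbance ratio.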
TbPYK confirm = Trypanosoma brucei pyruvate kinase inhibition, cherry-pick confirmation; Potency, µM (doses to about 76.9 µM), inactives show at the top dose activity change, negative = inhibition, actives largely listed as inhibitors; recombinant TbPYK, Kinase-Glo ATP luminescence; shares compounds with PLK1 PBD inh; 890 compounds, 67% hits; also: nearly all actives have a fitted effect of over 70% in size
TbPYK ADP-Glo = inhibits T. brucei pyruvate kinase in orthogonal ADP-Glo assay. shares compounds with PLK1 PBD inh. recombinant TbPYK, ADP-Glo luminescence, 60 min. Potency, µM (titrated, usually from 76.9 µM), for inactives: top-dose activity change, negative = inhibition, actives largely listed as inhibitors. 890 compounds, 62% hits; also: nearly all actives have a fitted effect of over 75% in size
* = called active by the depositor; ? = inconclusive; . = not tested or not shown. Hits are enriched below; roughly 3% of the tested compounds scored in any of these assays. Calls follow the shape of the dose curve; as a rule, active = well fitted curve in the direction sought with a large enough effect; inconclusive = small, poorly fitted or top-dose-only effect, or another doubt; inactive = no such curve, though single readings can be large; an effect the other way counts as inactive or inconclusive. % is scaled to controls: 0 for no effect and ±100 for the full control effect; potency is read from the fitted curve at half-maximal effect.

SMILES	VDR inh	PLK1 PBD inh	GCN5L2 inh	ALOX12 inh	TbPYK confirm	TbPYK ADP-Glo
COC(=O)c1ccccc1NC(=O)CSc1nc(C)cc(C)n1	18%	-12%	-1%	16%	.	.
O=C1CCCCCCC1Sc1ccccc1[N+](=O)[O-] (stereo not given)	-14%	?	-4%	0%	13µM*	?
CCN1C(=O)/C(=C2/C=Cc3cc(C)ccc3N2CC)N(C)C1=S	1%	0%	29%	-12%	35µM*	-26%
COc1cccc(C(=O)CSc2nnc(CNS(C)(=O)=O)n2-c2ccc(C)cc2)c1	?	-19%	2%	?	?	28µM*
Nc1c(C(=O)c2ccccc2)sc2nsc(SCCN3CCOCC3)c12	14%	3%	-5%	46%	.	.
COc1ccc(-c2cc(C#N)nc(Oc3ccc(Cl)cc3)n2)cc1	-22%	-8%	?	-19%	.	.
Cc1ccc(-c2cc(C(=O)Nc3cccnc3)c3ccccc3n2)o1	-25%	?	?	10µM*	?	-27%
Cc1ccc(/C=C/C(=O)NCCc2ccccc2)o1	71µM*	27µM*	-4%	?	?	?
CC(C)C1Nc2ccc(C(=O)O)cc2C2C=CCC21 (stereo not given)	?	?	-23%	?	?	?
N#C/C(=C/c1ccc(N2CCCCCC2)o1)c1ccc(Cl)cc1	22µM*	-6%	-23%	.	?	35µM*
Cc1ccc(CCNC(=O)C2CCCN(C(=O)c3cc4sccc4n3C)C2)cc1 (stereo not given)	-3%	-9%	-5%	18%	2.5µM*	10µM*
CCCNC(=O)N(C)C[C@@H]1Oc2ncc(-c3ccncc3)cc2C(=O)N([C@H](C)CO)C[C@@H]1C	.	-13%	.	?	22µM*	32µM*
CC1(C)CC(=O)C(C(C2=C(O)CC(C)(C)CC2=O)c2ccco2)C(=O)C1 (stereo not given)	?	5.3µM*	-15%	?	13µM*	?
O=C(O)c1ccc(CSc2nnc(-c3cccnc3)n2-c2ccc(Br)cc2)cc1	17%	-14%	0%	-21%	2.5µM*	3.5µM*
CN(C)c1ccc(/C=N/NC(=O)C2COc3ccccc3O2)o1 (stereo not given)	-18%	-15%	-8%	-13%	?	35µM*
Cc1ccc(-c2cc(-c3ccc(Cl)cc3)c(C#N)c(N)c2C#N)cc1	.	.	.	8%	.	.
Cc1ccc(/C=C/C(=O)Nc2cccnc2)o1	-6%	?	-18%	-27%	28µM*	40µM*
COc1ccc(OC)c(NC(=O)CSc2ccc(-c3ccco3)nn2)c1	?	?	-9%	?	20µM*	25µM*
CC(=O)c1cc2c(cc1NC(=O)Cn1c(=O)n(C)c(=O)c3sccc31)OCO2	.	.	.	-38%	.	.
Cc1nn(CC(=O)Nc2ccc(NC(=O)CC(C)C)cc2)c(=O)c2ccccc12	.	.	.	-1%	.	.
COc1ccc(/C=C(/C#N)c2ccccc2F)c(OC)c1	.	.	.	7%	.	.
CCOc1ccccc1NC(=O)Cn1nnc(C(=O)NCc2ccccc2)c1N	.	.	.	-9%	.	.
Cc1ccccc1C(=O)NC(C)c1ccc2c(c1)OCO2 (stereo not given)	.	.	.	-42%	.	.
O=C(CN1C(=O)COc2ccc(Cl)cc21)Nc1cccc(F)c1	9%	.	-9%	3%	.	.
CCOC(=O)c1ccc2[nH]c(CSCC(=O)Nc3ccc(CC)cc3)cc(=O)c2c1	.	.	.	-27%	.	.
CCN1C(=O)/C(=C/C=C2\C=CN(CC)c3ccccc32)SC1=S	-2%	-10%	1%	?	22µM*	?
COc1ccc(CN2CCC[C@]3(N[C@H](c4ccc(C(F)(F)F)cc4)[C@@H]4C(=O)N(Cc5ccccc5)C(=O)[C@@H]43)C2=O)cc1	.	-5%	.	?	.	.
CN(C)c1ccc(/C=C/c2cc[n+]([O-])cc2)cc1	.	.	-12%	.	.	.
CC(C)CN(CC(C)C)S(=O)(=O)c1ccc(C(=O)Nc2sc3c(c2C(N)=O)CC(C)(C)NC3(C)C)cc1	5%	.	-7%	-11%	.	.
CC(C)COc1ccc(C(=O)Nc2nonc2-c2ccc(OC(C)C)cc2)cc1	.	.	.	30%	.	.
